# Reference: PubChem BioAssay AID2284172 (EPA ToxCast)
# The source made the active and inactive calls. How the source made its calls: active means hit-call score of the fitted dose curve at least 0.9, where 1 is the maximum; inactive means score below 0.9.
# Target: rat Cav1.2 (L-type), conducted at France lab site, Cacna1a (gene 25398) (UniProt P54282)
# Assay: ERF_FR_IC_rCACNA1C_Dihydropyridine: Eurofins (ERF) Calcium Ion Channel Binding (Dihydropyridine Site) LeadHunter Assay for rat Cav1.2 (L-type), conducted at France lab site
# Experimental: ERF_FR_IC_rCACNA1C_Dihydropyridine is a biochemical, single-readout assay that uses extracted gene-proteins in a cell-free assay. Measurements were taken 1.5 hour after chemical dosing in a 96-well plate. See Cav1.2 (L-type) Rat Calcium Ion Channel Binding (Dihydropyridine Site) Assay, Cerep.ERF_FR_IC_rCACNA1C_Dihydropyridine is an assay component calculated from the ERF_FR_IC_rCACNA1C_Dihydropyridine assay. It is designed to measure radioligand binding using a type of binding reporter as detected by scintillation counting with radiometry technology.Data from the assay component ERF_FR_IC_rCACNA1C_Dihydropyridine was analyzed at the assay endpoint, ERF_FR_IC_rCACNA1C_Dihydropyridine, in the positive analysis fitting direction relative to DMSO as the negative control and baseline of activity. Using a type of binding reporter, loss-of-signal activity can be used to understand changes in binding as they relate to gene CACNA1C. To generalize the intended target to other relatable targets, this assay endpoint is annotated to the ion channel intended target family, where the subfamily is voltage gated (Calcium).
# Rat brain cells are incubated for 90 minutes at room temprature with [3H]nitrendipine (0.25 nM) ligand and Nitrendipine as control inhibitor. Test Sample Requirements: Minimum for 1) Screen: 60 ul of 10 mM stock -OR- 1 mg (pre-weighed) for 10 uM final testing. […]
# Chain of rat Cav1.2 (L-type), conducted at France lab site, Cacna1a (gene 25398) (P54282 whole entry, looked up): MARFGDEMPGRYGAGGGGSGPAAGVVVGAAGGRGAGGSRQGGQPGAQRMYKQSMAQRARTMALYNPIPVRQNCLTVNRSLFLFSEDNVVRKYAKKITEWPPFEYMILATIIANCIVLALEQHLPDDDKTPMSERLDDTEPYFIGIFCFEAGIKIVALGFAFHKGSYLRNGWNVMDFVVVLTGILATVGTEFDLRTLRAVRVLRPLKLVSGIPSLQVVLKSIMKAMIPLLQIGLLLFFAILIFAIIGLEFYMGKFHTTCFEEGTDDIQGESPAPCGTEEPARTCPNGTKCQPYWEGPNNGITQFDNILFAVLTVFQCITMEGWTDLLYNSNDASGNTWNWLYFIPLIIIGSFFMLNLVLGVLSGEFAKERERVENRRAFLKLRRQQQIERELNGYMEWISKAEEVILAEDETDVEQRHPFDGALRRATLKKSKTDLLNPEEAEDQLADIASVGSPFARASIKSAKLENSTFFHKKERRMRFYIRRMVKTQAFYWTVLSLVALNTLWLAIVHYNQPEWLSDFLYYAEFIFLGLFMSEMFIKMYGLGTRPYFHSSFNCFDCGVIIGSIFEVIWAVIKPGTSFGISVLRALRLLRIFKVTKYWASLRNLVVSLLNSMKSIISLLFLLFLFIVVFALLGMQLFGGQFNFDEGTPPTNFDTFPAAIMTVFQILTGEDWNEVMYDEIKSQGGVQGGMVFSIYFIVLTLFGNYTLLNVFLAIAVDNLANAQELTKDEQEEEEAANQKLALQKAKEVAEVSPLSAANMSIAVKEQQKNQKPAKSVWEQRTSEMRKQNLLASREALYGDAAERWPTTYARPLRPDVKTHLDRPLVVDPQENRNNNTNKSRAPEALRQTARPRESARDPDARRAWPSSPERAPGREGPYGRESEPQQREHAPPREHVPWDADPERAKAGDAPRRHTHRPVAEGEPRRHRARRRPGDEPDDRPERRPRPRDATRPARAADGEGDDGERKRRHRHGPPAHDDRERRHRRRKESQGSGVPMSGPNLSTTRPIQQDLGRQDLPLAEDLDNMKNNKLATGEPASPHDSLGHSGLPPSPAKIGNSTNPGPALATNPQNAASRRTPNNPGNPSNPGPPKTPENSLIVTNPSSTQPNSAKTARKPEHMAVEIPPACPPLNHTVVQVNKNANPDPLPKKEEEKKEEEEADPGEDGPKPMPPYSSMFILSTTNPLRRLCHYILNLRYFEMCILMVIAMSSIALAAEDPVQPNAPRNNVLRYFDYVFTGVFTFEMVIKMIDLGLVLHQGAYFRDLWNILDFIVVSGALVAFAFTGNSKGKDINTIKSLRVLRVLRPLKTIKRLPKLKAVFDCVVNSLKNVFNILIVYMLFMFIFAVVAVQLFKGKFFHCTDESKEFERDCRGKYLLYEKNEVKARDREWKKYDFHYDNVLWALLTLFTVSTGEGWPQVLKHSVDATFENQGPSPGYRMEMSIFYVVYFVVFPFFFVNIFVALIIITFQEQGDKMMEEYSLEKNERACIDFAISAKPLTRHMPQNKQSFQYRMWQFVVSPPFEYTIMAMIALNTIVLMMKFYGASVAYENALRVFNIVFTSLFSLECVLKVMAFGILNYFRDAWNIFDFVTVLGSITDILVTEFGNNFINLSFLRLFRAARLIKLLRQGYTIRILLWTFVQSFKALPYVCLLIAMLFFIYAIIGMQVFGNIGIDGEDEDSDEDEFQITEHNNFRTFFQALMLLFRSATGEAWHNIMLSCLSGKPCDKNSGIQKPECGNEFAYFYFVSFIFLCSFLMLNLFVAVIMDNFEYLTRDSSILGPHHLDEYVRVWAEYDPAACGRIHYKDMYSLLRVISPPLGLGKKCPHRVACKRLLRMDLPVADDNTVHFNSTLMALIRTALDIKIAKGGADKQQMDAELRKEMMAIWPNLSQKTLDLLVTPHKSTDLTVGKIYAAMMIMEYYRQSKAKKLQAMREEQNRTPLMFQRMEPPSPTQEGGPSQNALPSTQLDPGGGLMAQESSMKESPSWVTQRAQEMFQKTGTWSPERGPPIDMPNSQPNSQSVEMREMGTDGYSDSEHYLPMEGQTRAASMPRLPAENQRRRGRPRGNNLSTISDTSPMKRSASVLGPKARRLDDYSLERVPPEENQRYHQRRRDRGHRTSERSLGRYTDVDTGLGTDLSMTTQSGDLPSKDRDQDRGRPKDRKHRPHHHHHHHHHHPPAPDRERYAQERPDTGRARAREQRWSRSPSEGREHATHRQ
compound,measurement,value
CCCCC[C@H](O)CC(=O)CCc1ccc(O)c(OC)c1,outcome,inactive
